Among the data in PubChem BioAssay (NCI) are growth values, retold here.

This is part of a sample that, as a whole, favours compounds with a hit. Of some 83,000 tested, about 20% had one in any assay.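 Compound tested at a single concentration for 48 hours in 96-well plates; a percent growth value below 10 was scored as active.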 Values without a mark were called inactive. Calls of active or inactive are those of the source.

Some test systems named below: SR leukemia; RPMI-8226 leukemia; OVCAR-8 ovarian; OVCAR-5 ovarian; OVCAR-4 ovarian; SK-OV-3 ovarian; OVCAR-3 ovarian; HS 578T breast; NCI/ADR-RES ovarian; T-47D breast; BT-549 breast; MDA-MB-435 melanoma; SW-620 colon; MCF7 breast; HCT-116 colon; HCC-2998 colon; KM12 colon; IGROV1 ovarian.
Holding throughout (test): NCI-60 one-dose screen, 48 h (100 = growth as untreated, 0 = no growth, -100 = all killed)
What all share (conditions): 10 µM unless noted

`Oc1c(CN2CCCC2)cc(COCc2ccccc2)c2cccnc12`: the growth in the assay with SR leukemia is 12.4%; in the assay with RPMI-8226 leukemia, 16.7%; with OVCAR-8 ovarian it was 9.92% (active); in the assay on OVCAR-5 ovarian, 43.1%; in the assay with OVCAR-4 ovarian, 14.3%; in the assay on SK-OV-3 ovarian, -4.92% (active). Further, the growth in the assay with OVCAR-3 ovarian is 18.1%; in the assay on HS 578T breast, 64.5%; with NCI/ADR-RES ovarian, -7.48% (active); in the assay with T-47D breast, 5.66% (active); in the assay with BT-549 breast it was 27.2%; in the assay on MDA-MB-435 melanoma, 33.5%. Moreover, the growth with SW-620 colon was 22.3%; in the assay on MCF7 breast it was 10% (active); with HCT-116 colon it was 9.16% (active); with HCC-2998 colon it was 49.7%; in the assay on KM12 colon, 28.7%.

For `COc1cc2c(cc1O)[C@@]1(C)[C@H](c3ccccc3Br)OC(=O)N1CC2`, the growth in the assay with SR leukemia was 86.6%; in the assay on RPMI-8226 leukemia, 67.1%; in the assay with OVCAR-8 ovarian, 88.2%; in the assay with OVCAR-5 ovarian, 121%; with OVCAR-4 ovarian, 76.6%; in the assay with SK-OV-3 ovarian it was 107%. The growth is 94.1% in the assay on OVCAR-3 ovarian; 97.9% with HS 578T breast; 83.8% in the assay on NCI/ADR-RES ovarian; 65.4% in the assay with T-47D breast; 92.8% in the assay with BT-549 breast; 92.1% with MDA-MB-435 melanoma. Besides, the growth is 104% in the assay with SW-620 colon; 99.1% in the assay with MCF7 breast; 77.1% with HCT-116 colon; 99% in the assay on HCC-2998 colon; 89.7% in the assay with KM12 colon.

Turning to `C=CC(=O)NCCOc1cccc(Nc2cc(NCCCNC(=O)C3CCC3)c(Br)cn2)c1`, the growth with SR leukemia was -10.1% (active); in the assay on RPMI-8226 leukemia it was -22.8% (active); in the assay on OVCAR-8 ovarian, 4.84% (active); with OVCAR-5 ovarian, 2.75% (active); with OVCAR-4 ovarian it was -20.6% (active); in the assay on SK-OV-3 ovarian, -54.4% (active). Also, the growth in the assay with IGROV1 ovarian was 2.28% (active); in the assay on OVCAR-3 ovarian, -25.5% (active); in the assay with HS 578T breast, -18.4% (active); in the assay on NCI/ADR-RES ovarian, 39.5%; in the assay on BT-549 breast, -59.5% (active); in the assay with MDA-MB-435 melanoma, -1.47% (active). Also, the growth was 2.26% (active) with SW-620 colon; 1.91% (active) in the assay with MCF7 breast; 4.97% (active) in the assay with HCT-116 colon; -43.7% (active) in the assay with HCC-2998 colon; 5.83% (active) in the assay with KM12 colon.

Consider `Cc1[nH]c(C(=O)Nc2cccc(OC3CCNCC3)c2)c(Cl)c1Cl`, for which the growth with SR leukemia was 13.6%; with RPMI-8226 leukemia, 43.2%; in the assay on OVCAR-8 ovarian, 94.2%; in the assay with OVCAR-5 ovarian, 95.4%; in the assay with OVCAR-4 ovarian, 98.6%; with SK-OV-3 ovarian, 96.5%. In addition, the growth in the assay on OVCAR-3 ovarian was 82.4%; in the assay on HS 578T breast, 56.6%; in the assay with NCI/ADR-RES ovarian it was 89.2%; with T-47D breast it was 87.9%; in the assay on BT-549 breast, 84.6%; in the assay with MDA-MB-435 melanoma, 43%. Also, the growth was 0.537% (active) with SW-620 colon; 47.4% in the assay with MCF7 breast; 46.2% in the assay on HCT-116 colon; 2.97% (active) in the assay on HCC-2998 colon; 57% in the assay with KM12 colon.

As to `CNCc1cccc2c1OCCOCCN(C)C(=O)CN(C)S(=O)(=O)c1ccc(cc1)-c1cnc(N)c(n1)C(=O)N2`, the growth is -16.9% (active) in the assay with SR leukemia; 88.8% in the assay on RPMI-8226 leukemia; 2.03% (active) in the assay on OVCAR-8 ovarian; 33.8% in the assay with OVCAR-5 ovarian; 42.4% in the assay on OVCAR-4 ovarian; 8.28% (active) with SK-OV-3 ovarian. Besides, the growth is -25.3% (active) in the assay on OVCAR-3 ovarian; 63.3% in the assay on HS 578T breast; 102% in the assay on NCI/ADR-RES ovarian; -9.54% (active) in the assay on T-47D breast; 92.4% with BT-549 breast; -91.8% (active) with MDA-MB-435 melanoma. Also, the growth is 11.6% with MCF7 breast, -69% (active) in the assay with HCT-116 colon, 28% in the assay on HCC-2998 colon and 9.24% (active) in the assay with KM12 colon.

Consider `FC(F)(F)c1[nH]ncc1-c1nc2c(N3CCCCC3)cc3[nH]ncc3c2c2c1CCCC2`, for which the growth with SR leukemia was -4.82% (active); in the assay with RPMI-8226 leukemia it was -6.13% (active); in the assay on OVCAR-8 ovarian, 7.14% (active); in the assay on OVCAR-5 ovarian, 6.62% (active); with OVCAR-4 ovarian, 24.3%; in the assay on SK-OV-3 ovarian it was -25% (active). The growth in the assay on OVCAR-3 ovarian is -2.67% (active); in the assay on HS 578T breast, -11.8% (active); with NCI/ADR-RES ovarian, 44.8%; in the assay with T-47D breast it was -4.06% (active); with BT-549 breast it was -52.7% (active); with MDA-MB-435 melanoma, 10.8%. Moreover, the growth in the assay on SW-620 colon was 6.31% (active); with MCF7 breast it was 3.33% (active); in the assay on HCT-116 colon, 3.74% (active); in the assay with HCC-2998 colon, -8.43% (active); in the assay with KM12 colon it was 11.1%.

As for `C=CC1(C)C(O[Si](C)(C)C(C)(C)C)CC2C3OC(=O)NC31c1cccc3c1[C@H](C(=O)N3C)C2(C)C` (stereo not given in full), the growth was 24.4% with SR leukemia; 7.41% (active) in the assay with RPMI-8226 leukemia; 55.1% with OVCAR-8 ovarian; 75.8% in the assay with OVCAR-5 ovarian; 55.1% with OVCAR-4 ovarian; 86.6% in the assay on SK-OV-3 ovarian. For the same molecule, the growth was 52.7% with OVCAR-3 ovarian; 79.2% with HS 578T breast; 60.5% in the assay on NCI/ADR-RES ovarian; 23.8% in the assay on T-47D breast; 53.8% with BT-549 breast; 56.2% with MDA-MB-435 melanoma. Also, the growth in the assay on SW-620 colon is 64.6%; in the assay on MCF7 breast it was 27.7%; in the assay on HCT-116 colon, 38.6%; in the assay with HCC-2998 colon, 69.1%; in the assay with KM12 colon, 50.5%.

Take `N=C(N)c1ccc(-c2ccc(-c3ccc(Cl)cc3)o2)o1`: the growth with SR leukemia was -28.8% (active); in the assay on RPMI-8226 leukemia, -6.54% (active); in the assay with OVCAR-8 ovarian it was -55.4% (active); in the assay on OVCAR-5 ovarian, 3.3% (active); in the assay with OVCAR-4 ovarian, 46.2%; with SK-OV-3 ovarian, 81.2%. For the same molecule, the growth with OVCAR-3 ovarian is -86.1% (active); in the assay with HS 578T breast, 78.6%; in the assay with NCI/ADR-RES ovarian, -50.6% (active); with T-47D breast, 26.5%; in the assay with BT-549 breast, 93.1%; with MDA-MB-435 melanoma, -89.1% (active). Moreover, the growth is -69.7% (active) in the assay with SW-620 colon; -70.9% (active) with MCF7 breast; -76.1% (active) in the assay with HCT-116 colon; -81.1% (active) with HCC-2998 colon; -84.9% (active) with KM12 colon.
